12-LOX inh: ALOX12 (human) lipoxygenase inhibition. purified 12hLO, xylenol orange hydroperoxide absorbance. Potency, µM (series often up to 108 µM), without a hit: top-dose activity change, negative = inhibition, hits mostly inhibitors. 1.1% of 580,000 active. AID 1671190; further: on the % scale 0 is the no-effect control and ±100 the full control effect
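Purified human 12hLO at 150 nM in 25 mM Hepes, 0.01% Triton X-100, pH 7.0, preincubated 15 min at room temperature with compound. Reaction started with 40 uM arachidonic acid, 30 min at room temperature. Hydroperoxide measured by Fe-xylenol orange, 573/405 nm absorbance ratio.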
Sfp PPTase inh: Sfp phosphopantetheinyl transferase inhibition; Q9F4F7; Biochemical Sfp PPTase activity, qHTS; Potency, µM, for the others: largest response in the series, negative = inhibition, most hits filed as inhibitors; 3.5% of 310,000 active; AID 1490;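 further: the enzyme is Sfp with the accession as filed and its product quenches rhodamine fluorescence; 0% = enzyme reaction without inhibitor and -100% = no enzyme wells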
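Reaction rates are the 30-min fluorescence difference (ex 525, em 598 nm) in wells containing 15 nM Sfp, 5 uM rhodamine-CoA and 12.5 uM BHQ-2-YbbR at pH 7.6 with 10 mM MgCl2.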
VDR inh: vitamin D3 receptor (human) inhibition. 0.93% of 400,000 active. AID 504847. VDR-SRC2-3 peptide fluorescence polarization, 2 h. P11473. Potency, µM, for inactives: max response, negative = inhibition, most hits filed as inhibitors; further: on the % scale 0 is the no-effect control and ±100 the full control effect
Target sequence (P11473 whole entry, looked up): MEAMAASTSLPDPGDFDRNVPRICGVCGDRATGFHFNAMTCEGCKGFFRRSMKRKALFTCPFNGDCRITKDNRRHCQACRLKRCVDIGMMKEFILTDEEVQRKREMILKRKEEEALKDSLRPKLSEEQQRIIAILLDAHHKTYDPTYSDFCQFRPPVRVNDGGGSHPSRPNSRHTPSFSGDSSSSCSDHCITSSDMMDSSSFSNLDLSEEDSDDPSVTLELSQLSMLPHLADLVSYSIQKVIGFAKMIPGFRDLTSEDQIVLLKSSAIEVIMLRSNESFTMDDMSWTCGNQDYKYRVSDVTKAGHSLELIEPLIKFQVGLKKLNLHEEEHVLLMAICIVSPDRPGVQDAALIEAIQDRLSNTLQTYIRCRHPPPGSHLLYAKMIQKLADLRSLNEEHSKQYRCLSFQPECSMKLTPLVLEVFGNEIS
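VDR–SRC2-3 interaction, FP format. Cmpds 23 nl via pintool, brief spin, 2 h ambient incubation.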
G9a inh: inhibitors of human histone lysine methyltransferase G9a; Potency, µM (titrated, usually from 102 µM), for the others: top-dose activity, negative = inhibition, most hits filed as inhibitors; AID 504332; G9a H3K9 monomethylation, AlphaScreen, 2 h; 8.8% of 350,000 active; Q96KQ7; further: on the % scale 0 is the no-effect control and ±100 the full control effect; nearly all actives have a fitted effect of over 75% in size
Target sequence (Q96KQ7 913-1193 limits assumed): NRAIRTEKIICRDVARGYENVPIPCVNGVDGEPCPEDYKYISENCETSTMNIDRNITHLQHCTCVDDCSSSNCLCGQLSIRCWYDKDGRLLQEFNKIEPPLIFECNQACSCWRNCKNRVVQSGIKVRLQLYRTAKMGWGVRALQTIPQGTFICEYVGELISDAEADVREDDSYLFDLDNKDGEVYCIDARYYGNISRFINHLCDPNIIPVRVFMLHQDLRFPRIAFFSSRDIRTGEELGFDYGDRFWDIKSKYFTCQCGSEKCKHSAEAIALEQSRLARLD
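Compounds were preincubated with 20 nM G9a for 15 min, after which biotinylated H3K9 peptide (500 nM) and SAM (20 uM) started a 2 h room-temperature reaction. Monomethylated product was quantified by antibody-based AlphaScreen chemiluminescence.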
Glioma ERSR ind: ER stress response induction in glioma | U87-MG GRP78 promoter luciferase reporter, 16 h | Potency, µM, for inactives: top-dose activation, most hits filed as activators | 0.02% of 420,000 active | AID 602332; further: series mostly up to about 76 µM; % of control where 0% means no effect; nearly all actives have a fitted effect of over 35% in size
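Stably transfected U87-MG glioma cells carrying a GRP78-based luciferase sensor; 16 h compound incubation. Luminescence end-point read 10 min after Bright-Glo addition at room temperature.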
Numbers without * were called inactive; ? = inconclusive; / = not tested or not shown; ! = a repeat was not active; [ ] = remark or other dose. Shown is part of a subset that was picked to be rich in hits. The call rests on the fitted dose curve; in most records, active means well fitted curve in the direction sought with a large enough effect; inconclusive means small, poorly fitted or top-dose-only effect, or another doubt; inactive means no such curve, though single readings can be large; an effect the other way counts as inactive or inconclusive. Potency means the concentration at half of the fitted maximal effect.

SMILES	12-LOX inh	Sfp PPTase inh	VDR inh	G9a inh	Glioma ERSR ind
O=C(O)c1ccccc1C(=O)NNc1ccc(Cl)cc1Cl	?	14%	-14%	2.8µM*	4%
CCOC(=O)c1ccccc1NC(=O)c1cccc(N2CCCCS2(=O)=O)c1	23%	/	/	/	/
CC(C)C(NCc1c(Cl)cccc1Cl)C(=O)O (configuration not stated)	?	15%	-2%	79µM*	-4%
COc1cc2[nH]c3c(N4CCN(c5ccccn5)CC4)ncnc3c2cc1OC	/	10%	-7%	45µM*	-13%
COC(=O)c1cccn2cc(CN3CCN(S(=O)(=O)c4cccc(C(F)(F)F)c4)CC3)nc12	31%	/	/	/	/
O=C(C1CCN(S(=O)(=O)N2CCOCC2)CC1)N1CCN(c2ccc(F)cc2)CC1	0%	9%	22%	?	-4%
CCc1c(C)[nH]c2c1C(=O)C(CN1CCOCC1)CC2 (configuration not stated)	-5%	/	-14%	19µM*!	-3%
CC(C)C[C@@H](CN1CCC[C@@H]1CN1C(=S)NC[C@@H]1Cc1ccc(O)cc1)N1C[C@H](Cc2ccc(O)cc2)N(CCc2ccccc2)C1=S	-11%	/	/	/	-11%
Cc1ccc(S(=O)(=O)NNc2c3ccccc3nc3ccc(Cl)cc23)cc1	25µM*	/	/	/	-1%
Cn1cnnc1SCC(=O)N1N=C(c2ccc(Cl)cc2)CC1c1ccco1 (configuration not stated)	-3%	50µM*	-1%	?	-6%
COC(=O)c1c(NC(=O)c2cccc(N3C(=O)CCC3=O)c2)sc2c1CCN(C(C)=O)C2	-1%	4%	-6%	79µM*	-1%
O=C(NNc1cc(Cl)ccc1Cl)C1CCC1	?	14%	?	50µM*	-5%
Cc1cc(C)n2nc(C(=O)OC(C(=O)c3c[nH]c4ccccc34)c3ccccc3)nc2n1 (configuration not stated)	-18%	/	/	/	/
S=C(SSC(=S)N1CCOCC1)N1CCOCC1	5µM*	/	/	/	-8%
COc1cccc(C(=O)NN2C(=O)C3C4C=CC(O4)C3C2=O)c1 (configuration not stated)	428%	?	11%	?	-1%
Cn1c(Cc2ccccc2)nnc1SCC(=O)c1ccc(Br)s1	-4%	20µM*	-28%	?	-3%
COc1ccc(C(=O)NNC(=O)CN2CCN(c3nc(-c4ccccc4)cs3)CC2)cc1	0%	-23%	24%	11%	-2%
O=C(CC1C(=O)NCCN1C(=O)c1ccc(Cl)cc1)Nc1ccc(F)cc1 (configuration not stated)	?	24%	2%	4%	-3%
CC(C)CCNc1nc(-c2ccc(O)c(C(N)=O)c2)cs1	7.9µM*	/	/	/	/
CN(C)c1cc[n+](/C(C(=S)Nc2ccc(SC(F)F)cc2)=C(/[O-])c2ccccc2)cc1	-1%	?	-10%	?	0%
COc1ccc(NS(=O)(=O)c2cccc(C(=O)NNC(=O)NCCCl)c2)cc1	4%	0%	-5%	50µM*	6%
COc1ccc(C(CNC(=O)CN2CCN(C)CC2)c2c[nH]c3ccccc23)cc1 (configuration not stated)	-2%	/	/	/	/
CCn1c(CS(=O)Cc2ccc(Cl)cc2Cl)nnc1SCc1c(Cl)cccc1Cl (configuration not stated)	9%	-14%	-21%	16µM*	-3%
CCNC(=O)NC[C@@H]1C=C(C)[C@H](Cc2nnc(-c3cncn3C)o2)C[C@H]1C(C)C	28%[176 µM]	/	/	/	/
Nc1n[nH]c2cc(=O)n(-c3ccc(Cl)cc3)nc12	-22%	9%	-15%	45µM*	-2%
SMILES	12-LOX inh	Sfp PPTase inh	VDR inh	G9a inh	Glioma ERSR ind
CC(=O)C1=C(c2ccccc2)NC(=S)NC1c1cc(Cl)c(OC(C)C)c(Cl)c1 (configuration not stated)	28µM*	6%	-11%	-8%[59 µM]	-5%
Oc1c(Cl)cc(Cl)cc1C=Nc1ccc(F)c(Cl)c1	-54%	/	/	/	/
Clc1ccc(C2NCCc3sccc32)cc1 (configuration not stated)	-1%	-10%	-15%	2%	0%
CC1(c2nnc(-c3cccc(Cl)c3)o2)CC(c2cccc([N+](=O)[O-])c2)=NO1 (configuration not stated)	?	2%	-9%	45µM*	-4%
Cc1cccc(CS(=O)Cc2ccc(Cl)cc2)c1 (configuration not stated)	26%	/	/	/	/
COCCn1c(-c2ccc(Cl)cc2)cnc1SCC(=O)NCc1cccs1	-21%	3%	-26%	45µM*	-4%
CCc1ccc2occ(CC(=O)N(Cc3ccc(N(C)C)cc3)C3CCS(=O)(=O)C3)c2c1 (configuration not stated)	2%	/	-5%	13µM*	-2%
COc1cccc(C(O)c2nc(C(=O)NCc3ccccc3)c(C)o2)c1 (configuration not stated)	-18%[176 µM]	/	/	/	/
O=C(CSc1nc(-c2ccccc2)nc2c1Cc1ccccc1O2)Nc1ccc(C(=O)O)cc1	-5%	79µM*	-15%	-4%	-1%
COCCOc1cc(NC(=O)CS(=O)CC(=O)N(C)C)c(Cl)cc1Cl (configuration not stated)	-5%	12%	11%	16%	1%
Cc1oc(-c2cccs2)nc1C(=O)NCC(C)N1CCOCC1 (configuration not stated)	0%	/	/	/	/
Cc1ccc(NC(=S)/C(=C(\[O-])c2ccc(Cl)s2)[n+]2cccc(CO)c2)cc1C	-29%	25µM*	-3%	45µM*	-1%
CC(=O)Nc1ccc(NC(=O)c2nccnc2-c2nc3ccccc3s2)cc1Cl	-21%	/	/	/	/
CCc1ccc(CNC(=O)c2sc3nc(C)nc(N4CCCC4)c3c2C)cc1	-22%	/	/	/	/
CC(=O)Nc1sc(-c2ccc(Cl)cc2)nc1-c1ccccc1	17%	20%	-17%	-1%	-7%
Cc1[nH]c2ccccc2c1C(=O)C(=O)NC(C)c1ccccc1 (configuration not stated)	0%	/	/	/	/
CC[N+](CC)(CC#Cc1ccccc1)CC(=O)C(C)(C)C	-16%	/	/	/	/
CC(OC(=O)Cc1c[nH]c2ccccc12)C(=O)NC(N)=O (configuration not stated)	9%	/	/	/	/
CC(=O)CC1(O)C(=O)Nc2ccc(F)cc21 (configuration not stated)	4%	/	/	/	/
O=C(NCc1ccc(OC(F)(F)F)cc1)c1n[nH]c(=O)c2ccccc12	7%	/	/	/	/
O=[N+]([O-])c1ccc(/C=N/n2c(-c3cccnc3)n[nH]c2=S)cc1	-16%	?	-2%	-127%	-4%
Cc1cc(NC(=O)CSc2ccc3nnc(-c4ccc(Cl)cc4)n3n2)no1	?	2%	4%	22µM*	-2%
CC(=O)OCC1=C(C(=O)O)N2C(=O)C(NC(=O)c3ccc(F)cc3)C2SC1 (configuration not stated)	?	2%	-13%	-44%	1%
O=C(c1c(O)c2ccc(Cl)cc2[nH]c1=O)C1CC1	-7%	45µM*!	-25%	0%[59 µM]	-5%
Cc1ccc(SCC(=O)Nc2ccc(N3CCOCC3)cc2)cc1	?	16%	-18%	-27%	-2%
O=C(Nc1cccc(Cl)c1)Nc1ccccc1C(=O)O	-7%	14%	-8%	?	-10%
O=C(COc1ccc(Br)cc1Br)NC(=S)N1CCCc2ccccc21	/	56µM*	16%	8.9µM*	1%
O=C(Nc1ccc(C(=O)O)cc1)/C(=C\c1ccco1)NC(=O)c1ccco1	-24%	-6%	?	50µM*	2%
CC(=O)OCCNc1cc(Sc2nc3ccccc3[nH]2)c2nonc2c1[N+](=O)[O-]	?	1.6µM*	14µM*	4µM*	-14%
